High-throughput results as filed in PubChem.
Sampled rows, rich in hits. Any-hit rate of the full collection: about 3.5%.
TEAD-YAP inh: TEAD-YAP interaction inhibition, primary screen, TEAD-YAP interaction inhibitor project, luminescence, HEK-TIYL cells; hit rate 1.4% among 640,000; TEAD-Gal4/YAP UAS-luciferase luminescence; inhibition, % at 9.12 µM; in the data active = inhibition above about 32%;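 note: 0% = median of test compound wells and 100% = reference inhibitor wells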
FBW7 activator: FBW7 E3 ligase activators, primary screen, biochemical, AlphaScreen, human; AlphaScreen FBW7–phospho-cyclin E peptide binding, activator screen; normalized activity (activation), % at 26.1 µM; hit rate 0.13% among 650,000; AID 1259310, 2017; in the data active = normalized activity above about 1.9%;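 note: purified mutant Fbw7 with reduced substrate affinity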
MITF primary: MITF inhibitors, primary screen, biochemical, AlphaScreen, human; Microphthalmia-associated transcription factor (Homo sapiens), O75030; AlphaScreen MITF homodimerization, bead proximity signal; inhibition, % at 2.6 µM; hit rate 0.91% among 650,000; AID 1259374, 2018; in the data active = inhibition above about 50%;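 note: 0% = vehicle wells with protein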
GPR151 activ: activators of human GPR151, primary screen, cell-based, PathHunter beta-arrestin, luminescence | PathHunter beta-arrestin GPR151 cells | activation, % at 11.2 µM | hit rate 1% among 650,000 | AID 1508602, 2020; in the data active = activation above about 4.9%;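 note: 0% = median of compound wells and 100% = cells with positive control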
Target sequence (Q8TDV0 whole entry, looked up): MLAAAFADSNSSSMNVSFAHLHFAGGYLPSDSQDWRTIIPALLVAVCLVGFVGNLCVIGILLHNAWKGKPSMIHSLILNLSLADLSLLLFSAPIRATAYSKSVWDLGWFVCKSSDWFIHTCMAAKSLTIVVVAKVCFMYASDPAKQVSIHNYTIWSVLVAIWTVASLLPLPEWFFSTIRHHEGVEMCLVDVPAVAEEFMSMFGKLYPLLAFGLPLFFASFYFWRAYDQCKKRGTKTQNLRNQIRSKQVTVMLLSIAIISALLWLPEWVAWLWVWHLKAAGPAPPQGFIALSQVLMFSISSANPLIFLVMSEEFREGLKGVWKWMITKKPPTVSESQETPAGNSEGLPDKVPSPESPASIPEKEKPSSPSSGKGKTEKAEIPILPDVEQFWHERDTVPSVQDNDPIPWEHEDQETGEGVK
MITF confirm: MITF inhibitors, retest of hits, confirmation, biochemical, AlphaScreen, triplicate; shares compounds with MITF primary; AlphaScreen MITF homodimerization, biotin/His-MITF beads; inhibition, % at 2.6 µM; hit rate 16% among 4,700;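 active = inhibition above a cutoff derived from the DMSO control wells, cut at about 28% in these data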;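 note: 0% = MITF dimer wells with DMSO only; inhibitors lower the bead chemiluminescence by keeping MITF from dimerizing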
AS interf DR: AlphaScreen optical interference compounds, dose response, counter-screen, biochemical, HTS | AlphaScreen optical interference counterscreen, cell-free | shares compounds with MITF primary | hit rate 6% among 480 | IC50, µM; call rule not given here
AlphaScreen intf2: AlphaScreen optical interference compounds, counter-screen for MITF inhibitor project, biochemical, triplicate | LysRS AlphaScreen counterscreen, signal interference | hit rate 7.6% among 4,700 | AID 1259376, 2018 | inhibition, % at 2.6 µM | shares compounds with MITF primary;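 active = inhibition above a cutoff derived from the DMSO control wells, cut at about 30% in these data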
Starred values were filed as active, the others as inactive; x = not tested or not shown.

SMILES	TEAD-YAP inh	FBW7 activator	MITF primary	GPR151 activ	MITF confirm	AlphaScreen intf2	others
Cn1c(=O)[nH]c(=O)c2c1nc(Cl)n2CC(N)=O	-1	0	82*	0	2	10
CN(Cc1ccco1)S(=O)(=O)c1ccc2[nH]cc(C(=O)O)c(=O)c2c1	-1	0	54*	1	30*	5	AS interf DR=>6.5
Cc1cnc(Nc2ccc(-n3ccnc3)cc2)nc1N	-4	0	6	0	x	x
COc1cc(CN2CCN(C(=O)c3cccc(F)c3)CC2)cc(OC)c1O	-1	0	68*	0	-3	6
CS(=O)(=O)N1CCN(Cc2cccnc2)CC1	-10	0	67*	1	0	10
Cc1c(C(=O)OC(C)C)sc(NC(=O)c2cc(Cl)ccc2Cl)c1C#N	4	0	-1	1	x	x
C=CCc1cc(C)ccc1OCCCNCCOC	-1	0	58*	-1	-11	-7
Cc1ccc(C(=O)N2CCN(Cc3ccc4c(c3)OCO4)CC2)cc1	3	0	8	0	x	x
CC1CN(Cc2ccccc2Cl)CC(C)O1 (centres undefined)	3	1	80*	0	-2	6
Cc1ccc(Nc2nnc(SCC(N)=O)s2)c(C)c1	1	0	6	-1	x	x
O=C(N/N=C\c1cc(O)ccc1[N+](=O)[O-])C1COc2cc3ccccc3cc2O1 (centres undefined)	-1	0	10	-2	x	x
CCOC(=O)c1c(NC(=O)CSc2nnc(-c3ccccc3)o2)sc(C)c1C	9	0	17	1	x	x
CN(c1nc(N)ncc1[N+](=O)[O-])C1CCS(=O)(=O)C1 (centres undefined)	19	0	12	-2	x	x
O=C(NCC1CCC2(CCN(Cc3cc4ccccc4s3)CC2)O1)c1cccnc1 (centres undefined)	1	0	4	2	x	x
CCCCN(CCCC)C1=CC(=O)OC12CCCCC2	9	0	-1	3	x	x
COC(=O)c1c(NC(=O)COc2ccc(I)cc2)sc2c1CCCC2	-2	0	15	0	x	x
CCOc1ccccc1Nc1nnc(SCc2cc(C(C)=O)ccc2OC)s1	-3	0	-7	0	x	x
FC(F)(F)c1ccc(CN2CCSCC2)cc1	8	0	58*	-1	9	17
COc1cccc(C(=O)N2CCN(Cc3ccc(OC)c(OC)c3)CC2)c1	3	0	61*	1	-2	-4
O=C1NC(=O)C(CCCc2ccccc2)(C2CCN(C(=O)Cc3cccs3)CC2)N1 (centres undefined)	6	0	-18	0	x	x
COc1ccc(N(/C=C2\Sc3ccccc3C2=O)C(=O)c2ccco2)cc1	31	0	5	-5	x	x
COc1ccc(C2C(C(=O)Nc3ccc(C)cc3)=C(C)Nc3ncnn32)cc1OC (centres undefined)	-11	0	69*	1	7	12
CC1CCCN(CCOc2ccccc2[N+](=O)[O-])C1 (centres undefined)	6	0	54*	-1	2	5
CCOc1ccc(-c2[nH]nc3c2C(c2ccc(OC)c(OC)c2)C(C#N)=C(N)O3)c(OCC)c1 (centres undefined)	-1	0	-5	0	x	x
NC(=O)COC(=O)c1cc2c(s1)CCC2	10	0	62*	1	60*	15	AS interf DR=>6.9
CCCCN1COc2c(cc(Cl)c3cccnc23)C1	41*	0	78*	0	73*	100*
CC1Cc2cc(S(=O)(=O)CCC(=O)Nc3ccccc3)ccc2N1C(=O)C1CC1 (centres undefined)	5	0	-3	0	x	x
Nc1nc(Nc2ccc3c(c2)OCO3)cc(Nc2ccc3ncccc3c2)n1	-1	0	36	1	x	x
